Data taken from PubChem BioAssay (NCI).
About 83,000 compounds went through this panel and 20% of them were active in at least one assay; those are over-represented in the sample as a whole.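 Activity criterion: percent growth below 10, measured after cells in 96-well plates were exposed to a single compound concentration for 48 hours.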 Values without a mark were called inactive. The source made the active and inactive calls.

Columns and labels:
Test in all cases: NCI-60 one-dose screen, 48 h (100 = growth as untreated, 0 = no growth, -100 = all killed)
Settings in all cases: 10 µM unless noted
[1] = system: SR leukemia
[2] = system: RPMI-8226 leukemia
[3] = system: OVCAR-8 ovarian
[4] = system: OVCAR-5 ovarian
[5] = system: OVCAR-4 ovarian
[6] = system: SK-OV-3 ovarian
[7] = system: IGROV1 ovarian
[8] = system: OVCAR-3 ovarian
[9] = system: HS 578T breast
[10] = system: NCI/ADR-RES ovarian
[11] = system: T-47D breast
[12] = system: BT-549 breast
[13] = system: MDA-MB-435 melanoma
[14] = system: SW-620 colon
[15] = system: MCF7 breast
[16] = system: HCT-116 colon
[17] = system: HCC-2998 colon
[18] = system: KM12 colon

SMILES | growth [1] | growth [2] | growth [3] | growth [4] | growth [5] | growth [6] | growth [7] | growth [8] | growth [9] | growth [10] | growth [11] | growth [12] | growth [13] | growth [14] | growth [15] | growth [16] | growth [17] | growth [18]
COc1ccc2nc3ccccc3c(NCc3ccc(Cl)cc3)c2c1 | -29.6% (active) | -44.9% (active) | 29.7% | 26.5% | 24.5% | 64% | 16.3% | 51% | 36% | 22.9% | 49.3% | 50.2% | 24.1% | 12.8% | -56.4% (active) | 6.81% (active) | -87.6% (active) | 40.1%
COc1ccc(-c2nc3c(c(-c4ccc(Cl)cc4)nn3-c3ccccc3)c(-c3ccc(O)cc3)c2C#N)cc1 | -29.9% (active) | -33% (active) | 61.3% | 78.9% | 47.5% | 84.5% | 72.4% | 34.1% | 24.6% | 54.6% | 24.6% | 54.4% | 44.3% | 48.5% | 13.6% | 12% | 70.3% | 34.4%
C=C1C(=O)O[C@H]2[C@H]1CC/C(COC(=O)NCc1cn(C)c3ccccc13)=C\CC[C@@]1(C)O[C@@H]21 | 6.96% (active) | -29.3% (active) | 4.58% (active) | 23% | 12% | 60.2% | 0.634% (active) | -80.8% (active) | 49.6% | 19% | -54.1% (active) | -54.3% (active) | -30.4% (active) | -48.4% (active) | 3.65% (active) | -97.2% (active) | 49.1% | 39.5%
CCCCCCCOc1cccc(/C=C2\N=C3SCCCN3C2=O)c1 | 105% | 91.7% | 102% | 115% | 85.6% | 107% | 98.7% | 90.6% | 109% | 97% | -15.5% (active) | 100% | 100% | 99.3% | 92.1% | 88.6% | 110% | 85.8%
CCN1C(=O)/C(=C/N2N=C(c3ccc(Cl)cc3)CC2c2ccc(OC)cc2)SC1=S (stereo not drawn) | 84.2% | 101% | 93.1% | 101% | 84.4% | 87.4% | 84.3% | 104% | 95.2% | 96.8% | 70.1% | 85.1% | 97.1% | 97.6% | 82.4% | 85.8% | 97.7% | 97.6%
CC(C)CCC(=O)[C@@H](C)[C@H]1[C@@H](OC2OCC(O)C(O)C2NS(C)(=O)=O)C[C@H]2[C@@H]3CC=C4C[C@@H](O)CC[C@]4(C)[C@H]3CC[C@]12C (stereo partly drawn) | 17% | -26.1% (active) | 35.4% | 64.5% | 75.5% | 0.627% (active) | 61.2% | 68.8% | -4.14% (active) | 82.7% | 43.6% | 22% | 1.92% (active) | 11.9% | 17.1% | 24.9% | 67.2% | 47%
CCOC(=O)C(CCCCC(NC(C)=O)(C(=O)OCC)C(=O)OCC)(NC(C)=O)C(=O)OCC | 99.8% | 103% | 107% | 103% | 107% | 96.9% | 106% | 107% | 104% | 98.4% | 89.4% | 107% | 104% | 104% | 98.3% | 105% | 109% | 100%
O=C(CSc1nnc(Cc2ccccc2Nc2c(Cl)cccc2Cl)n1-c1ccccc1)N1N=C(c2ccc3ccccc3c2)CC1c1ccc(Cl)cc1 (stereo not drawn) | 97.2% | 95.6% | 107% | 99.8% | 88.7% | 93.8% | 89.5% | 104% | 111% | 101% | 71.5% | 103% | 98.8% | 108% | 95% | 86.4% | 93.7% | 108%
COc1ccc2c(c1)OC1=C(C(=O)OC1)C2c1cc(OC)c2c(c1)OCCO2 (stereo not drawn) | 27.3% | 25% | 20.7% | 32.4% | 48% | -2.33% (active) | 19.3% | -30.4% (active) | 29.6% | 13.9% | 60.2% | 24.6% | -18.1% (active) | 24.6% | 10.3% | 4.09% (active) | 23% | 2.33% (active)
Oc1c(C(Nc2cccc3ccccc23)c2ccccc2)ccc2cccnc12 (stereo not drawn) | 3.7% (active) | 37.6% | 25% | 49.8% | 11.4% | 49.6% | 21.5% | 22.4% | 63.5% | 4.58% (active) | 49.1% | -16.1% (active) | 42.3% | 37.6% | 25.8% | 15.6% | 27.5% | 36%
Cc1ccccc1NC(=O)c1sc2nc3c(cc2c1N)C(=O)CCC3 | 34.4% | 67.2% | 78.6% | 80.8% | 67.6% | 22.1% | 77% | 4.33% (active) | 25.8% | 22.6% | 43.9% | 55.6% | -12.9% (active) | 25.4% | 21.7% | 34.5% | 67% | 19.2%
COc1ccc(-c2cc(-c3ccc(OC)cc3)c3sc(=O)[nH]c3n2)cc1 | 98.1% | 85.3% | 82.4% | 101% | 95.6% | 92.8% | 84.4% | 101% | 67.7% | 92.2% | 78.6% | 92.9% | 107% | 95.9% | 87.4% | 96.8% | 98.7% | 93.9%
O=C(Nc1ccc(Cl)cc1)c1cc(-c2ccc(Cl)cc2)c2sc(=O)[nH]c2n1 | 2% (active) | -6.18% (active) | 4.75% (active) | 32% | 13% | -24.3% (active) | 28.1% | 1.82% (active) | -14.4% (active) | 5.64% (active) | -22.8% (active) | 1.28% (active) | 7.39% (active) | 8.1% (active) | 0.758% (active) | 0.269% (active) | 19.1% | 4.21% (active)
NS(=O)(=O)c1ccc(CCn2c(SCC(=O)N/N=C/c3cccnc3)nc3ccccc3c2=O)cc1 | 65.3% | 49.7% | 75.1% | 108% | 94.6% | 115% | 104% | 84.7% | 82.7% | 105% | 65.9% | 79% | 93.7% | 96.7% | 79.6% | 77.3% | 111% | 81.8%
O=C(Nc1ccc([N+](=O)[O-])cc1)c1cc2ccccc2cc1O | -17.1% (active) | -26.9% (active) | 0.735% (active) | 20.7% | 1.96% (active) | 9.58% (active) | 15.2% | 83.6% | -19.9% (active) | -9.03% (active) | 1.61% (active) | -14.2% (active) | 0.673% (active) | 4.63% (active) | 5.51% (active) | -39.7% (active) | 5.37% (active) | 92.6%
Cc1ccccc1Nc1n[nH]c(Cc2ccccc2)n1 | 99.7% | 93.8% | 98.1% | 111% | 112% | 105% | 107% | 106% | 98.9% | 106% | 101% | 105% | 107% | 102% | 99.1% | 99.9% | 100% | 101%
